We go through ten compounds from PubChem BioAssay (NCATS).

Values without a mark were called inactive. Inconclusive results are not listed. Calls of active or inactive are those of the source. Unless noted, calls follow the shape of the dose curve; as a rule, active = well fitted curve in the direction sought with a large enough effect; inconclusive = small, poorly fitted or top-dose-only effect, or another doubt; inactive = no such curve, though single readings can be large; an effect the other way counts as inactive or inconclusive.

In experiment [1] the target is Luciferin 4-monooxygenase (Photinus pyralis) (UniProt P08659). Nature of the experiment: Biochemical firefly luciferase enzyme assay for NPC (AID 624030).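 Also: purified P. pyralis luciferase at 10 nM with luciferin and ATP substrate; 0% = DMSO and -100% = full luciferase inhibition by PTC124 control; nearly all actives have a fitted effect of over 70% in size.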 Summed up: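 Direct inhibition of firefly luciferase enzyme (10 nM final, 50 mM Tris Acetate) assessed by luminescence within 5 minutes. Percent activity scaled between DMSO and PTC124 positive control, with concentration-effect curves classified by fit quality and response.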
Chain of Luciferin 4-monooxygenase (Photinus pyralis) (P08659 whole entry, looked up): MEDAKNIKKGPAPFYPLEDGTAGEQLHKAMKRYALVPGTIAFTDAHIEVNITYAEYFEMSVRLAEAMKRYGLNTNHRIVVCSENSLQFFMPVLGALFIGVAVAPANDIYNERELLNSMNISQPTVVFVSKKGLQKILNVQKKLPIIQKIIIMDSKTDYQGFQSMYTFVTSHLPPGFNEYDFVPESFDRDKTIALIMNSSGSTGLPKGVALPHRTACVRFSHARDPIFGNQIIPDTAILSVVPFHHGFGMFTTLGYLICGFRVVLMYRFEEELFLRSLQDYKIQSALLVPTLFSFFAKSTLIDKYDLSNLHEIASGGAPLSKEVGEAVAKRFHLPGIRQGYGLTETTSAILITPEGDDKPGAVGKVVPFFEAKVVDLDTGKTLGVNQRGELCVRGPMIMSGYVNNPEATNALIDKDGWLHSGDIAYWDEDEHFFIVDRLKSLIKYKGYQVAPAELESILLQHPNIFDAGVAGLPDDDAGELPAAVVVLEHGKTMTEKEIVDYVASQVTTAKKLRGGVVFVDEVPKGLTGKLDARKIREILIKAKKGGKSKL

The nature of experiment [2]: S16 Schwann cell PMP22 intronic element firefly luciferase assay (AID 624032). Also: nearly all actives have a fitted effect of over 30% in size. Also: potency is read from the fitted curve at half-maximal effect.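 As to activity change, negative = inhibition: plate controls were DMSO for no effect and PTC124 positive control mean for full effect.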 Summed up:
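Luciferase reporter of PMP22 intronic-element expression in stably transfected S16 rat Schwann cells, read by ONE-Glo luminescence after 24 h compound exposure at 37 C. Activity scaled between DMSO (0%) and positive-control PTC124; concentration-effect curves quality-classified.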

The subject of another experiment is CP191. The experiment can be described thus: qHTS profiling for inhibitors of Plasmodium falciparum proliferation (AID 504749). Also: nearly all actives have a fitted effect of over 60% in size. Also: potency is read from the fitted curve at half-maximal effect. As to conditions: P. falciparum in erythrocytes, SYBR Green DNA, 72 h; series mostly up to 28.7 µM. The gist of the method:
(§1)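 Three-day growth assay of blood-stage parasites in erythrocytes (0.3% parasitemia, 2.5% hematocrit) at 37 C, 5% CO2, quantified by SYBR Green DNA staining after overnight detergent lysis.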
In general terms: Quantitative high-throughput screening tests each substance at several concentrations.

For the next experiment, the system named is PC49. Described as above. The settings on record: P. falciparum in erythrocytes, SYBR Green DNA, 72 h; series mostly up to 28.7 µM. Summed up:
as §1

Experiment [3] deals with Calcium and integrin-binding protein 1 (Homo sapiens) (UniProt Q99828). Nature of the experiment: Confirmatory qHTS for Identification of Calcium Integrin Binding Protein 1 (CIB1) Competitor (AID 1508617). Also: % is scaled to controls: 0 for no effect and ±100 for the full control effect; nearly all actives have a fitted effect of over 65% in size. Summed up:
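Compounds at up to 114 uM final met 1 uM GST-tagged CIB1 for 15 min at room temperature (HEPES pH 7.4, 5 mM CaCl2). FITC-labelled alphaIIb peptide, 100 nM, added; polarization read after 15 min more.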

For experiment [4], the target named is Glucocorticoid receptor (Homo sapiens) (UniProt P04150). Nature of the experiment: GR-GFP Redistribution (AID 450;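 active = compounds whose dose series gives a full or clear partial fitted curve of increased nuclear translocation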; also: potency is read from the fitted curve at half-maximal effect). The settings on record: U2OS GR-GFP nuclear translocation, laser cytometry, 2 h.
Chain of Glucocorticoid receptor (Homo sapiens) (P04150 whole entry, looked up): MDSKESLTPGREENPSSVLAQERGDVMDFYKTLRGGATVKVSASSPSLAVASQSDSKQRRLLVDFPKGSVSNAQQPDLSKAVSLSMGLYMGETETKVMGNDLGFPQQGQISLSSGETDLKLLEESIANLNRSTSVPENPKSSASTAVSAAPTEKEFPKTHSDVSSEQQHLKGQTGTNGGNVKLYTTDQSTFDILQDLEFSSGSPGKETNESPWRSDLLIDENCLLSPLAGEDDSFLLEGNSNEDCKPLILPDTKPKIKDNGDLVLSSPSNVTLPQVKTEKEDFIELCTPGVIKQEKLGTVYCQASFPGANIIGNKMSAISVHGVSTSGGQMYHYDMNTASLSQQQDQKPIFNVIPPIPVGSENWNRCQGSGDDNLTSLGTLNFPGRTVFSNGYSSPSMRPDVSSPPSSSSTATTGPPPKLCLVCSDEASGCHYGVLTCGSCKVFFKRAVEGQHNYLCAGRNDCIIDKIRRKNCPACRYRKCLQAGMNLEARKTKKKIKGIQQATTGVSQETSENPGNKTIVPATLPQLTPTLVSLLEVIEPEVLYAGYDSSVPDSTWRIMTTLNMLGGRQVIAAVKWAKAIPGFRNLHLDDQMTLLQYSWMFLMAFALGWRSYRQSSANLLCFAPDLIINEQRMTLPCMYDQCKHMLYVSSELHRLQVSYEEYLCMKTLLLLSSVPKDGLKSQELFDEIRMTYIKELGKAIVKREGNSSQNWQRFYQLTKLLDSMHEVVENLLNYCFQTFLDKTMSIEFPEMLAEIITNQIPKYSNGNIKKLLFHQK
Experiment [5] has the same target. Nature of the experiment: GR-EFC Redistribution (AID 451; calls by dose curve; also: potency is read from the fitted curve at half-maximal effect). The settings on record: CHO-K1 GR-EFC translocation, beta-gal luminescence, 2 h. Summed up:
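Translocation of GR-ED fusion to nuclear EA restores b-gal, read by luminescence after 1 h room-temperature detection. Engineered CHO-K1 biosensor cells, 1,000/well, exposed 2 h at 37 C to titrations up to 46 uM final.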

Experiment [6] deals with Guanine nucleotide-binding protein G(i) subunit alpha-1 (Homo sapiens) (UniProt P63096). Nature of the experiment: qHTS Assay for Inhibitors of RGS12 GoLoco Motif Activity (Green Fluorophore) (AID 879).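 Also: 0% = labeled peptide with Gαi1 and full inhibition = labeled peptide alone without protein; negative values mean loss of peptide binding seen as reduced polarization.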 The gist of the method: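 Fluorescence polarization assay: 50 nM Gαi1 with 10 nM FITC-labeled RGS12 GoLoco peptide in 10 mM Tris pH 7.5, 150 mM NaCl, 0.1 mM GDP, 0.05% NP40, 10 min at room temperature with compound.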
Chain of Guanine nucleotide-binding protein G(i) subunit alpha-1 (Homo sapiens) (P63096 whole entry, looked up): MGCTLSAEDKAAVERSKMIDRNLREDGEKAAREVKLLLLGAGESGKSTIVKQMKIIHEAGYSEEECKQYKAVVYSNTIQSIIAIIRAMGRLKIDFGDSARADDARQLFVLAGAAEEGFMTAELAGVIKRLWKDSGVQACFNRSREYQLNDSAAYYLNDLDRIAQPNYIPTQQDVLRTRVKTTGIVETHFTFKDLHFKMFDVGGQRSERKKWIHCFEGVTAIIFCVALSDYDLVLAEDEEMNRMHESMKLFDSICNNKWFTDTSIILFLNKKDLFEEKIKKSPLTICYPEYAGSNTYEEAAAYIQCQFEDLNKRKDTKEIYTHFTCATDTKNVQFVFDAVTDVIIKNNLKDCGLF

In experiment [7] the target is Cytochrome P450 3A4 (Homo sapiens) (UniProt P08684). The experiment can be described thus: qHTS Assay for Activators of Cytochrome P450 3A4 (AID 885). Also: nearly all actives have a fitted effect of over 65% in size. Summed up:
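Signal was normalized against complete inhibition by 57 uM ketoconazole. The reaction used 20nM CYP3A4 with 25uM Luciferin-PPXE, 10-min compound preincubation and a 60-min NADPH-supported step at RT.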

In experiment [8] the target is Pyruvate kinase PKM (Homo sapiens) (UniProt P14618). The experiment can be described thus: qHTS Assay for Activators of Human Muscle Pyruvate Kinase (AID 954; active = well fitted curve in the direction sought with a large enough effect, not every such curve was filed as active;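 also: 0% = uninhibited enzyme and -100% = no enzyme or full thiadiazolimine inhibition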). The gist of the method: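 Human PKM2 activity is measured as ATP generation, detected by luciferase-coupled luminescence. The enzyme (0.1 nM) acts on 0.5 mM PEP and 0.1 mM ADP for 1 h at ambient temperature; data are normalized to uninhibited and full-inhibition wells.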
Chain of Pyruvate kinase PKM (Homo sapiens) (P14618 whole entry, looked up): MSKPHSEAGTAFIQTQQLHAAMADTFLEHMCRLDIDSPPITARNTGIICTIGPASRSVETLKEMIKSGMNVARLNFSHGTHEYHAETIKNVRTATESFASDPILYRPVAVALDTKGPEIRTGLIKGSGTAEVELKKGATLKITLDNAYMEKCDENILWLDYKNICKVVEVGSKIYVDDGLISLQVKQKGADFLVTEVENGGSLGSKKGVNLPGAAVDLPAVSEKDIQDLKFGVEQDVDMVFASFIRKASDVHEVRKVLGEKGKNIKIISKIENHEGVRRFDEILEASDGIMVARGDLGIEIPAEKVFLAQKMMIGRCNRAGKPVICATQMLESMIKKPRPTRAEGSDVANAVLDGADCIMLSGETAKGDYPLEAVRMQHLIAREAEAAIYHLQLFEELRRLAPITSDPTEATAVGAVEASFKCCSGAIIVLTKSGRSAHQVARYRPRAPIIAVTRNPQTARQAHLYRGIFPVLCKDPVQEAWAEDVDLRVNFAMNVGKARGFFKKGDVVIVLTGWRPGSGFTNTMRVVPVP

In experiment [9] the target is Alpha-galactosidase A (Homo sapiens) (UniProt P06280). Nature of the experiment: Counterscreen for Glucocerebrosidase Inhibitors: qHTS Assay for Human alpha-Galactosidase at pH 4.5 (AID 992). Also: 0% is about no effect. Summed up:
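Quantitative HTS: compounds tested from 0.7 nM up to 77 uM against 2 nM enzyme with 80 uM 4-MU alpha-D-galactopyranoside. The 20 min room-temperature reaction is stopped with 1M NaOH/1M glycine, pH 10.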
A general note: Counterscreens check selectivity or assay interference.

Experiment [10] deals with alpha-glucosidase (Oryza sativa, rice) (UniProt Q653V4). The experiment can be described thus: Counterscreen for Glucocerebrosidase Inhibitors: qHTS Assay for Rice alpha-Glucosidase at pH 5.0 (AID 997).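 Also: 0% = full activity with enzyme and -100% = basal without enzyme.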 The gist of the method:
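Rice alpha-glucosidase (4 nM final) with 400 uM 4-methylumbelliferyl-alpha-D-glucopyranoside in citrate buffer pH 5.0, 20 min at room temperature, stopped at pH 10; fluorescence 365/440 nm, compounds 0.7 nM–77 uM, AC50 from Hill fits.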

Experiment [11] can be described thus: NFAT Signaling Pathway (AID 444; active = well fitted curve in either direction with a large enough effect, not every such curve was filed as active;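 also: carbachol stimulus at about its EC50 of 1 µM final; % is scaled to controls: 0 for no effect and ±100 for the full control effect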). The settings on record: Jurkat NFAT-bla M1, carbachol, beta-lactamase ratio, 5 h; at 7.69 µM (top of the series) unless noted. Summed up: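 Read-out: CCF4 FRET ratio (460 nm/530 nm) after 1 h RT dye loading, used for %activity and AC50 from titration series. Cells: Jurkat NFAT-β-lactamase/M1 line, treated with compound plus 1 uM carbachol for 5 h, 37 °C.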

The nature of experiment [12]: S16 Schwann cell PMP22 intronic element beta-lactamase assay (AID 624044; calls by dose curve;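 also: 0% = DMSO and -100% = potassium clavulanate positive control; nearly all actives have a fitted effect of over 15% in size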). Summed up: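 Rat S16 Schwann cells with beta-Lac driven by a PMP22 intronic element, compound-treated 24 h at 37 °C. LiveBLAzer FRET B/G read: 460 nm normalized to potassium clavulanate vs DMSO; 535 nm FRET as viability; concentration-effect curves classified.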
Another experiment relates to AS120. Nature of the experiment: qHTS profiling for inhibitors of Plasmodium falciparum proliferation (AID 504749). Also: nearly all actives have a fitted effect of over 60% in size. Also: potency is read from the fitted curve at half-maximal effect. As to conditions: P. falciparum in erythrocytes, SYBR Green DNA, 72 h; series mostly up to 28.7 µM. The gist of the method:
as §1

A further experiment concerns ATS189. Described as above. The settings on record: P. falciparum in erythrocytes, SYBR Green DNA, 72 h; series mostly up to 28.7 µM. Summed up: as §1
A further experiment relates to CP192. Described as above. As to conditions: P. falciparum in erythrocytes, SYBR Green DNA, 72 h; series mostly up to 28.7 µM. Summed up:
as §1

Another experiment relates to DFO2036. The description is as above. The settings on record: P. falciparum in erythrocytes, SYBR Green DNA, 72 h; series mostly up to 28.7 µM. Summed up: as §1
In the next experiment the test system is TAB113. The experiment is described as above. The settings on record: P. falciparum in erythrocytes, SYBR Green DNA, 72 h; series mostly up to 28.7 µM. Summed up:
as §1

Chain of Calcium and integrin-binding protein 1 (Homo sapiens) (Q99828 whole entry, looked up): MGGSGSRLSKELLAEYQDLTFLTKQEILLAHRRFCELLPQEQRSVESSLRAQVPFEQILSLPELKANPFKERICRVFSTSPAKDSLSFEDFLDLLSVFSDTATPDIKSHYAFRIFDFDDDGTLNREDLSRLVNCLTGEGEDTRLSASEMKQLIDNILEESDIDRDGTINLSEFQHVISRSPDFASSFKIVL
Chain of Alpha-galactosidase A (Homo sapiens) (P06280 whole entry, looked up): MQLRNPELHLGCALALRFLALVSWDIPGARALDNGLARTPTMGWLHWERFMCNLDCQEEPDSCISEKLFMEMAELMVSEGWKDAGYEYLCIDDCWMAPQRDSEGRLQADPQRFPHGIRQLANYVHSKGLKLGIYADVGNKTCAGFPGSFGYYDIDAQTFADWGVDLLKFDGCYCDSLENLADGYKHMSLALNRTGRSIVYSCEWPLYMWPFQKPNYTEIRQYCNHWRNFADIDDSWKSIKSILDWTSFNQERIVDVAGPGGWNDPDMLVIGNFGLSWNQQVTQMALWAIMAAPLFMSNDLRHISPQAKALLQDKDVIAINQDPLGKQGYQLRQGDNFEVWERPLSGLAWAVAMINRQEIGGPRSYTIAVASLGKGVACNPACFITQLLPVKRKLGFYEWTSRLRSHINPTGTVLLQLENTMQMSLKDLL
Chain of Cytochrome P450 3A4 (Homo sapiens) (P08684 whole entry, looked up): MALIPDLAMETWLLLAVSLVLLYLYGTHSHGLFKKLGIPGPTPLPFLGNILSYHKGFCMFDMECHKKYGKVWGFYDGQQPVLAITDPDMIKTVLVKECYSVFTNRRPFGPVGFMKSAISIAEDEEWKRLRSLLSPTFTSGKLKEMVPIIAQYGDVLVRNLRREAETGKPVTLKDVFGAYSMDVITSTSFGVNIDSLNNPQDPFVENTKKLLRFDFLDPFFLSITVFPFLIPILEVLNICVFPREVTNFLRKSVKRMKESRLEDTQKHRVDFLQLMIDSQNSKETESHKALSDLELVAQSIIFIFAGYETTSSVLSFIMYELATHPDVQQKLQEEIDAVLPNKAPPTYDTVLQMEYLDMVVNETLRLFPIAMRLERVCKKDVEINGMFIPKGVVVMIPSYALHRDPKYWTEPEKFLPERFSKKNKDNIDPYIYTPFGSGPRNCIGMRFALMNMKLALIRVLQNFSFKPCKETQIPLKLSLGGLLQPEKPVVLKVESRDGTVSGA

As for `CC(C)(C)[C@]1(O)CCN2CC3c4ccccc4CCc4cccc(c43)[C@@H]2C1` (stereo partly drawn), the Potency entry (in experiment [1]; in the experiment with PC49) was “inactive” throughout. Besides, the Potency in experiment [2] was 36.1 µM (active); in the experiment with CP191, 8.91 µM (active).
Take `CN1CCN(c2ccc(-c3cc(O)c4ncccc4c3)cc2)CC1`: the Potency entry in [3] was “inactive”.
Same read-out and setting: the result for `O=C(Cc1ccccc1)NC(c1ccco1)c1cc(Cl)c2cccnc2c1O` (stereo not drawn) reads “inactive”.
For `CCSC(N)=Nc1ccc(C(F)(F)F)cc1`, the Potency in experiment [4] and in experiment [5] was more than 46 µM each time. The compound was called inactive in [6], in experiment [8], in [9] and in [10]. Besides, in [7], the Potency entry is “inactive”.
For `COC(=O)c1c(-c2cc(OC)c(OC)c(OC)c2)c2ccc(OCc3ccccn3)cc2c(=O)n1-c1ccc(N)cc1`, the activity change, negative = inhibition in experiment [11] is 10.6% [at 38 µM]. The Potency in experiment [4] and in [5] was more than 46 µM in each case. Also, the outcome in experiment [6], in experiment [8], in [9] and in [10] was inactive. In experiment [7], the Potency entry is “inactive”.
In the case of `CCCC(=O)NCCc1c2n(c3ccc(OC)cc13)Cc1ccccc1-2`, the activity change, negative = inhibition in experiment [11] was -10.2% [at 38 µM]. In addition, the Potency in [4] and in experiment [5] was more than 46 µM each time. The compound was called inactive in experiment [6], in experiment [8], in experiment [9] and in [10]. In addition, the Potency result in experiment [7] was “inactive”.
As for `COc1ccc(CCNC[C@@H](O)c2ccc(O)cc2)cc1OC`, the Potency entry (in experiment [1]; in [2]; with AS120; with ATS189; in the experiment on CP191; with CP192) was “inactive” in each case. Also, the Potency result in the experiment on DFO2036, with PC49 and with TAB113 was “inactive” throughout. Besides, the compound was called inactive in [12].
Turning to `O=C1CCC2=C1C1(CCCC1)N=C(Nc1nc3ccccc3o1)N2`, in experiment [3], the Potency result is “inactive”.
For the compound `N=C1Sc2ccccc2C2=NCCCN12`, the Potency in experiment [4] and in experiment [5] was more than 46 µM in each case. Besides, the call in experiment [6], in [8], in [9] and in [10] was inactive. Besides, the Potency entry in experiment [7] is “inactive”.
Regarding `CN1C[C@H](C(=O)N[C@]2(C)O[C@@]3(O)C4CCCN4C(=O)[C@H](Cc4ccccc4)N3C2=O)C[C@@H]2c3cccc4[nH]cc(c34)C[C@H]21` (stereo partly drawn), the Potency in the experiment on AS120 was 1.41 µM (active); in the experiment on ATS189 it was 3.98 µM (active); in the experiment on CP191 it was 7.08 µM (active); in the experiment on DFO2036, 7.94 µM (active); in the experiment on PC49, 1.78 µM (active); in the experiment on TAB113, 3.55 µM (active).
